# According to PubChem BioAssay:
# Unmarked numbers belong to inactive results. Activity calls are given as the source filed them. Rule as the data show it: active = inhibition above about 44%; inactive = the rest.
# Target: Steroidogenic factor 1 (Homo sapiens) (UniProt Q13285)
# Assay: inverse agonism at SF1 nuclear receptor – cell-based, luminescence, high throughput, counter-screen for LRH-1 inverse agonist project (AID 651614);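 also: cells cotransfected with StAR promoter reporter and SF1 expression vector; 0% = vehicle on cells with receptor and 100% = vehicle on cells lacking receptor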
# Conditions: cell-based SF1 luciferase reporter, at 3.6 µM, active compounds read high
# Chain of Steroidogenic factor 1 (Homo sapiens) (Q13285 whole entry, looked up): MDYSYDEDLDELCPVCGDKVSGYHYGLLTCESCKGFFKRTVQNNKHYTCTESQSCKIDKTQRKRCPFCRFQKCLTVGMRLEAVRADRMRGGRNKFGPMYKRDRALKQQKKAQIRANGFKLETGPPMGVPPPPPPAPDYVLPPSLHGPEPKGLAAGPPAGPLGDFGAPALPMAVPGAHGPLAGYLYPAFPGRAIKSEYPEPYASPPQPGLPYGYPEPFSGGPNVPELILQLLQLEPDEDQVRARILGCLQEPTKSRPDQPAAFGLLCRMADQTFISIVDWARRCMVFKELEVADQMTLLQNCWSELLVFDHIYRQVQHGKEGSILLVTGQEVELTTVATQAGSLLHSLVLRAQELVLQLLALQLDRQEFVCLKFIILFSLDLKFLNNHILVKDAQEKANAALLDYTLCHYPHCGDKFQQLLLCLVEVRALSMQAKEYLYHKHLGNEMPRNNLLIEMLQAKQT
row,SMILES,inhibition
1,COc1ccc(NC(=O)CSc2n[nH]c(-c3ccccn3)n2)cc1,20.2%
2,Cc1cc(S(=O)(=O)NCc2ccncc2)c(C)cc1Br,38.6%
3,Cc1onc(-c2c(F)cccc2Cl)c1C(=O)Nc1cccc2nsnc12,49.8% (active)
4,O=C(Nc1ccc2oc(-c3cccnc3)nc2c1)c1ccc([N+](=O)[O-])o1,62.5% (active)
5,COc1cc(C(=O)NN=Cc2ccc(N(C)C)cc2)cc(OC)c1OC,51.1% (active)
6,COc1ccc(CCNC(=O)CSc2nn3c(=O)c(C)nnc3s2)cc1OC,47.2% (active)
7,CCOC(=O)C1CCCN(S(=O)(=O)c2ccc(S(=O)(=O)N(CC)CC)cc2)C1 (stereo not given),54.5% (active)
8,COc1ccc(/C=C/C(=O)c2cc(F)ccc2OC(=O)c2ccccc2C)cc1OC,44.9% (active)
9,Cc1cc(C(=O)CSc2nnnn2-c2ccccc2)c(C)n1-c1ccc2c(c1)OCO2,28.5%
10,O=[N+]([O-])c1cccc(-c2ccc3nnc(SCc4cccnc4)n3n2)c1,62% (active)
11,O=c1cc(C2CCCCC2)[nH]c(=O)[nH]1,48% (active)
12,COc1cc(CSc2nnnn2-c2ccc(C)cc2)cc(OC)c1OC,61.1% (active)
13,N#Cc1cc(Br)ccc1N=C1CCCN1c1ccccc1,42.6%
14,Cc1onc(-c2cccc(Cl)c2Cl)c1C(=O)O/N=C(\N)c1ccc([N+](=O)[O-])o1,67.3% (active)
15,CCc1c(O)nc(SCC(=O)Nc2ccccc2C)n(-c2ccc(C)cc2)c1=O,66% (active)
16,O=c1c2ccc(Cl)cc2nc(-c2cccc(C(F)(F)F)c2)n1O,35.4%
17,CC1CCCC(C)N1C(=O)COC(=O)Cc1ccc(F)cc1 (stereo not given),44.5% (active)
18,CCOc1ccc(NC(=O)COC(=O)CC2CCCCC2)cc1,44.8% (active)
19,CN1CCN(C2=C(Cl)C(=O)N(c3ccc(Cl)c(Cl)c3)C2=O)CC1,41.6%
20,CC(=O)Nc1ncc(Cc2cc(Cl)ccc2Cl)s1,46.7% (active)

row,SMILES,inhibition
1,COc1cc(NC(=O)CN2C(=O)NC(c3ccccc3)(c3ccccc3)C2=O)c(C)cc1[N+](=O)[O-],35.3%
2,C/C(=N\NC(N)=S)c1ccc(Cl)s1,35.5%
3,Cc1ccc(C)c(NC(=O)CSc2nnc(-c3ccccc3)n2N)c1,44.7% (active)
4,CC(=O)Nc1ccc(NC(=O)CSc2nnnn2C2CCCCC2)cc1,44.5% (active)
5,COc1ccc(/C=N/NC(=O)c2cc(-c3ccc(C)cc3C)nc3ccccc23)cc1COC(C)=O,50.6% (active)
6,CCC(=O)N1CCN(c2ccc(Cl)cc2NC(=O)c2ccc([N+](=O)[O-])o2)CC1,61.9% (active)
7,O=C(Cc1c(Cl)cccc1Cl)Nc1ccncc1,45.4% (active)
8,O=[N+]([O-])c1ccc(/C=N/n2c(CO)nc3ccccc32)s1,59.9% (active)
9,COc1ccc(CCNC(=O)CSc2nc(O)c(CCC(C)C)c(=O)[nH]2)cc1OC,50.4% (active)
10,COc1cccc2sc(N3CCN(C(=O)c4ccc([N+](=O)[O-])o4)CC3)nc12,70.4% (active)
11,Cc1ccc(Nc2nc(-c3cccnc3)nc3ccccc23)cc1,59.5% (active)
12,CC(C)(C)c1ccc(C(=O)Nc2ccc(C(=O)NCc3cccnc3)cc2)cc1,93.2% (active)
13,CC(=O)Nc1cc(-c2ccc(S(C)(=O)=O)cc2)cn2c(-c3ccc(F)c(Cl)c3)cnc12,51.7% (active)
14,O=C(C1=C[C@@H](C2CCCCC2)C[C@@H](OCc2ccc(CO)cc2)O1)N1CCN(Cc2ccc3c(c2)OCO3)CC1,40.6%
15,O=C(CN(Cc1ccccc1)C(=O)CCl)c1cccc(Br)c1,51.8% (active)
16,COc1cc(C(=O)NC2CCN(C)CC2)ccc1Nc1ncc2c(n1)N(CCc1ccccc1)CCC(=O)N2C,47.4% (active)
17,O=c1c2ccccc2ncn1Cc1ccco1,18.4%
18,CCc1nc(SCC(=O)c2ccccc2)c2ccccc2n1,55.3% (active)
19,CCc1ccccc1NC(=O)CSc1nnc([C@@H](NC(=O)OC(C)(C)C)C(C)C)o1,45.9% (active)
20,Cc1sc2ncnc(NCC(O)c3ccc([N+](=O)[O-])cc3)c2c1C (stereo not given),53.5% (active)
